PubChem BioAssay AID1159580 (chemical genetic matrix, 2015)
“And” between values parts separate entries of the source, which are not always exact repeats. Equal values may be shown once. The campaign covered roughly 5,500 compounds. About 2,000 (36%) were called active. About 18% were inconclusive and are not listed. No stated cut-off is given here; in the data, active means normalized growth mostly below about 0.91 (no sharp cut-off); inconclusive means no clear call, values can overlap the other calls; inactive means mostly above about 0.92. Some of the results follow.

Assay: chemical genetic growth profiling, strain panel (AID 1159580);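 further: tested at 20 µM; growth read once vehicle control cultures reached saturation at 30 °C; 1 = growth at the plate median or of vehicle wells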
Conditions: S. cerevisiae deletion strains, growth OD

Measured: normalized growth

O=P1(N(CCCl)CCCl)NCCCO1 (stereo not given)
active: locus YKL085W, strain MDH1 (second series), stronger effect = lower value 1.08 [resistant] | locus YKL085W, strain MDH1, stronger effect = lower value 1.08 [resistant]
inactive: locus YAL013W, strain DEP1, stronger effect = lower value 0.998 and 0.974 | locus YAL021C, strain ccr4, stronger effect = lower value 0.995 | locus YAL026C, strain drs2, stronger effect = lower value 0.981 | locus YAL030W, strain snc1, stronger effect = lower value 1.01 | locus YAL040C, strain CLN3, stronger effect = lower value 0.973 | locus YBL061C, strain skt5, stronger effect = lower value 1.01 | locus YBR009C, strain hhf1, stronger effect = lower value 1.01 | locus YBR021W, strain FUR4, stronger effect = lower value 1.02 | locus YBR023C, strain chs3, stronger effect = lower value 1.02 | locus YBR171W, strain sec66, stronger effect = lower value 1 | locus YBR229C, strain ROT2, stronger effect = lower value 1 | locus YBR231C, strain swc5, stronger effect = lower value 0.995 | locus YBR279W, strain paf1, stronger effect = lower value 1 | locus YCL011C, strain gbp2, stronger effect = lower value 1.01 | locus YCL016C, strain dcc1, stronger effect = lower value 1.04 | locus YCL029C, strain bik1, stronger effect = lower value 1.03 | locus YCL061C, strain MRC1 (second series), stronger effect = lower value 1 | locus YCL061C, strain MRC1, stronger effect = lower value 1 | locus YCL069W, strain vba3, stronger effect = lower value 0.995 | locus YCR088W, strain abp1, stronger effect = lower value 1 | locus YDL005C, strain med2, stronger effect = lower value 0.99 | locus YDL035C, strain GPR1, stronger effect = lower value 1.02 | locus YDL040C, strain nat1, stronger effect = lower value 0.998 | locus YDL074C, strain BRE1, stronger effect = lower value 1.03 | locus YDL101C, strain DUN1, stronger effect = lower value 1.01 | locus YDL185W, strain tfp1, stronger effect = lower value 1.01 | locus YDL192W, strain arf1, stronger effect = lower value 1.03 | locus YDR001C, strain nth1, stronger effect = lower value 0.992 | locus YDR069C, strain doa4, stronger effect = lower value 1 | locus YDR101C, strain arx1, stronger effect = lower value 1.02 | locus YDR137W, strain rgp1, stronger effect = lower value 1.01 | locus YDR150W, strain NUM1, stronger effect = lower value 0.996 | locus YDR159W, strain sac3, stronger effect = lower value 0.99 | locus YDR162C, strain NBP2, stronger effect = lower value 1.01 | locus YDR195W, strain ref2 0.977 | locus YDR297W, strain sur2, stronger effect = lower value 1.03 | locus YDR318W, strain mcm21, stronger effect = lower value 1.03 | locus YDR334W, strain swr1, stronger effect = lower value 0.994 | locus YDR335W, strain msn5, stronger effect = lower value 1.01 | locus YDR363W, strain ESC2, stronger effect = lower value 0.962 | locus YDR388W, stronger effect = lower value 1.02 | locus YDR392W, strain spt3, stronger effect = lower value 0.941 | locus YDR502C, strain sam2, stronger effect = lower value 1.06 | locus YEL003W, strain gim4, stronger effect = lower value 0.991 | locus YEL037C, strain rad23, stronger effect = lower value 0.984 | locus YEL061C, strain CIN8 (second series), stronger effect = lower value 0.98 | locus YEL061C, strain CIN8, stronger effect = lower value 1 | locus YER002W, strain NOP16, stronger effect = lower value 1.01 | locus YER015W, strain faa2, stronger effect = lower value 1.02 | locus YER016W, strain bim1, stronger effect = lower value 0.997 | locus YER110C, stronger effect = lower value 1.05 | locus YER111C, strain swi4, stronger effect = lower value 0.995 | locus YER155C, strain BEM2 (second series), stronger effect = lower value 0.936 | locus YER155C, strain BEM2, stronger effect = lower value 0.996 | locus YER167W, strain BCK2, stronger effect = lower value 1 | locus YFR010W, strain ubp6, stronger effect = lower value 0.971 | locus YGL078C, strain dbp3, stronger effect = lower value 1.03 | locus YGL086W, strain mad1, stronger effect = lower value 1.03 | locus YGL167C, strain pmr1, stronger effect = lower value 1.01 | locus YGL173C, strain kem1, stronger effect = lower value 1.01 | locus YGL227W, strain vid30, stronger effect = lower value 0.992 | locus YGL240W, strain doc1, stronger effect = lower value 0.983 | locus YGL248W, strain PDE1, stronger effect = lower value 1.01 | locus YGL253W, strain hxk2, stronger effect = lower value 0.987 | locus YGR078C, strain PAC10, stronger effect = lower value 0.988 | locus YGR135W, strain pre9, stronger effect = lower value 1.04 | locus YGR229C, strain SMI1, stronger effect = lower value 1 | locus YGR252W, strain gcn5, stronger effect = lower value 1.07 | locus YHR013C, strain ard1, stronger effect = lower value 1.03 | locus YHR027C, strain rpn1, stronger effect = lower value 1.01 | locus YHR030C, strain SLT2, stronger effect = lower value 1.01 and 0.994 | locus YHR079C, strain IRE1 (second series), stronger effect = lower value 1.03 | locus YHR079C, strain IRE1, stronger effect = lower value 0.991 | locus YHR094C, strain hxt1, stronger effect = lower value 1.03 | locus YHR129C, strain ARP1, stronger effect = lower value 1 | locus YHR142W, strain chs7, stronger effect = lower value 1.02 | locus YHR200W, strain rpn10, stronger effect = lower value 1.02 | locus YIL066C, strain RNR3, stronger effect = lower value 1.02 | locus YIL073C, strain SPO22, stronger effect = lower value 1.01 | locus YIL125W, strain kgd1, stronger effect = lower value 1.02 | locus YIR030C, strain dcg1, stronger effect = lower value 1.03 | locus YJL092W, strain hpr5, stronger effect = lower value 1.01 | locus YJL095W, strain BCK1 (second series), stronger effect = lower value 1.01 | locus YJL095W, strain BCK1, stronger effect = lower value 1.03 and 0.99 | locus YJL115W, strain asf1, stronger effect = lower value 0.994 | locus YJL129C, strain trk1, stronger effect = lower value 1.02 | locus YJL134W, strain LCB3, stronger effect = lower value 1.01 | locus YJL154C, strain vps35, stronger effect = lower value 0.988 | locus YJL164C, strain tpk1, stronger effect = lower value 1.01 | locus YJL166W, strain qcr8, stronger effect = lower value 1.03 | locus YJL168C, strain set2, stronger effect = lower value 1.02 | locus YJL187C, strain SWE1 (second series), stronger effect = lower value 1.01 | locus YJL187C, strain SWE1, stronger effect = lower value 1.02 | locus YJR043C, strain POL32, stronger effect = lower value 1.01 | locus YJR066W, strain TOR1, stronger effect = lower value 1 | locus YJR075W, strain HOC1, stronger effect = lower value 1 | locus YKL009W, strain mrt4, stronger effect = lower value 0.957 | locus YKL068W, stronger effect = lower value 1 | locus YKL160W, strain elf1, stronger effect = lower value 1.03 | locus YKR001C, strain vps1, stronger effect = lower value 1.03 | locus YKR026C, strain gcn3, stronger effect = lower value 0.993 | locus YKR091W, strain srl3, stronger effect = lower value 1.01 | locus YLL001W, strain dnm1, stronger effect = lower value 1.04 | locus YLL026W, stronger effect = lower value 1.01 | locus YLL041C, strain sdh2, stronger effect = lower value 0.991 | locus YLR027C, strain aat2, stronger effect = lower value 0.992 | locus YLR039C, strain RIC1, stronger effect = lower value 1.02 | locus YLR058C, strain SHM2, stronger effect = lower value 1.01 | locus YLR102C, strain apc9, stronger effect = lower value 1.02 | locus YLR113W, strain HOG1, stronger effect = lower value 0.994 | locus YLR221C, strain rsa3, stronger effect = lower value 1.07 | locus YLR258W, strain gsy2, stronger effect = lower value 1.01 | locus YLR262C, strain YPT6 (second series), stronger effect = lower value 1.01 | locus YLR262C, strain YPT6, stronger effect = lower value 1.01 | locus YLR268W, strain sec22, stronger effect = lower value 1.03 | locus YLR320W, strain mms22, stronger effect = lower value 1.05 | locus YLR330W, strain CHS5, stronger effect = lower value 1.01 | locus YLR342W, strain FKS1 (second series), stronger effect = lower value 1.02 | locus YLR342W, strain FKS1, stronger effect = lower value 1 | locus YLR357W, strain rsc2, stronger effect = lower value 0.984 | locus YLR370C, strain arc18, stronger effect = lower value 1.02 | locus YLR371W, strain rom2, stronger effect = lower value 1.02 | locus YLR384C, strain iki3, stronger effect = lower value 1 | locus YLR418C, strain cdc73, stronger effect = lower value 1.1 | locus YML016C, strain PPZ1, stronger effect = lower value 1 | locus YML032C, strain rad52, stronger effect = lower value 1.03 | locus YML120C, strain ndi1, stronger effect = lower value 1.04 | locus YML124C, strain tub3, stronger effect = lower value 1.04 | locus YMR058W, strain fet3, stronger effect = lower value 0.99 | locus YMR078C, strain ctf18, stronger effect = lower value 1.03 | locus YMR125W, strain sto1, stronger effect = lower value 0.981 | locus YMR129W, stronger effect = lower value 0.991 | locus YMR205C, strain PFK2, stronger effect = lower value 1.03 | locus YMR223W, strain ubp8, stronger effect = lower value 1.05 | locus YMR231W, strain pep5, stronger effect = lower value 0.997 | locus YMR263W, strain SAP30, stronger effect = lower value 1.01 and 1 | locus YMR307W, strain GAS1, stronger effect = lower value 1.03 and 0.994 | locus YNL067W, strain RPL9B, stronger effect = lower value 1.01 | locus YNL071W, strain lat1, stronger effect = lower value 0.991 | locus YNL128W, strain TEP1, stronger effect = lower value 1.02 and 0.983 | locus YNL175C, strain NOP13, stronger effect = lower value 0.989 | locus YNL183C, strain NPR1, stronger effect = lower value 0.946 | locus YNL197C, strain WHI3, stronger effect = lower value 0.976 | locus YNL209W, strain ssb2, stronger effect = lower value 1.01 | locus YNL224C, strain SQS1, stronger effect = lower value 0.995 | locus YNL233W, strain BNI4, stronger effect = lower value 1.02 | locus YNL248C, strain rpa49, stronger effect = lower value 0.914 | locus YNL250W, strain rad50, stronger effect = lower value 1.03 | locus YNL271C, strain bni1, stronger effect = lower value 1.02 | locus YNL298W, strain CLA4, stronger effect = lower value 1.04 | locus YNL307C, strain MCK1, stronger effect = lower value 1.02 | locus YNL322C, strain KRE1 (second series), stronger effect = lower value 1.01 | locus YNL322C, strain KRE1, stronger effect = lower value 0.996 | locus YNR049C, strain mso1, stronger effect = lower value 0.993 | locus YNR052C, strain pop2, stronger effect = lower value 1.02 | locus YOL147C, strain pex11, stronger effect = lower value 1.02 | locus YOR001W, strain rrp6, stronger effect = lower value 0.934 | locus YOR061W, strain CKA2, stronger effect = lower value 1.02 | locus YOR069W, strain VPS5, stronger effect = lower value 1.01 | locus YOR070C, strain gyp1, stronger effect = lower value 1.01 | locus YOR080W, strain dia2, stronger effect = lower value 1.01 | locus YOR083W, strain WHI5 (second series), stronger effect = lower value 0.978 | locus YOR083W, strain WHI5, stronger effect = lower value 1.05 | locus YOR106W, strain vam3, stronger effect = lower value 1.06 | locus YOR136W, strain idh2, stronger effect = lower value 1.03 | locus YOR144C, strain elg1, stronger effect = lower value 1.05 | locus YOR184W, strain ser1, stronger effect = lower value 1.08 | locus YOR231W, strain MKK1, stronger effect = lower value 1 | locus YOR265W, strain rbl2, stronger effect = lower value 1.01 | locus YOR270C, strain vph1, stronger effect = lower value 1.04 | locus YOR290C, strain snf2, stronger effect = lower value 1.03 | locus YOR316C, strain cot1, stronger effect = lower value 1.04 | locus YPL051W, strain arl3, stronger effect = lower value 1.02 | locus YPL055C, strain LGE1, stronger effect = lower value 1 | locus YPL078C, strain atp4, stronger effect = lower value 0.991 | locus YPL106C, strain sse1, stronger effect = lower value 1.04 | locus YPL240C, strain hsp82, stronger effect = lower value 1 | locus YPL256C, strain CLN2, stronger effect = lower value 0.992 | locus YPR119W, strain clb2, stronger effect = lower value 1.03 | locus YPR141C, strain kar3, stronger effect = lower value 1.01 | locus YPR163C, strain tif3, stronger effect = lower value 1.02 | locus YPR167C, strain met16, stronger effect = lower value 1.02 | strain wtn01, stronger effect = lower value 1.06
